According to PubChem BioAssay (NCI):
This is part of a sample that, as a whole, favours compounds with a hit. Of some 79,000 tested, about 15% had one in any assay. A number with no mark means an inactive call. Active and inactive are the calls of the source. No stated cut-off is given here; in the data, active means growth inhibition above about 70%; inactive means the rest.

Columns and labels:
[1] = NCI Yeast Anticancer Drug Screen. Data for the rad50 strain (AID 155);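 further: 0% = growth of vehicle-only cultures of the same strain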; details: S. cerevisiae rad50 strain growth inhibition, active compounds read high
Procedure, shortened: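 Readout: growth inhibition relative to vehicle-treated cultures. Compound exposure was carried out in a genetically defined yeast strain deficient in DNA damage repair.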

[2] = NCI Yeast Anticancer Drug Screen. Data for the mec2-1 strain (AID 157); details: S. cerevisiae mec2-1 strain, active compounds read high
Procedure, shortened: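 Strain: mec2-1 (DNA repair/cell cycle alteration). Compound exposure, then growth measured; inhibition expressed relative to vehicle.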

[3] = NCI Yeast Anticancer Drug Screen. Data for the sgs1 mgt1 strain (AID 161);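 further: 0% = growth of cultures given vehicle only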; details: S. cerevisiae sgs1 mgt1 strain, active compounds read high
Procedure, shortened: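 Read-out: growth inhibition vs vehicle controls. Cells: mutant yeast strain deficient in DNA damage repair.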

[4] = NCI Yeast Anticancer Drug Screen. Data for the cln2 rad14 strain (AID 165);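 further: 0% = growth equal to vehicle treated cultures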; details: S. cerevisiae cln2 rad14 strain, active compounds read high
Procedure, shortened: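 Compounds are applied to the cln2 rad14 yeast strain, and growth is then compared with that of vehicle-treated cultures to give inhibition.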

[5] = NCI Yeast Anticancer Drug Screen. Data for the bub3 strain (AID 167); details: S. cerevisiae bub3 mutant strain, active compounds read high
Procedure, shortened: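 Readout: yeast growth inhibition, expressed relative to vehicle-only wells. The test organism is a mutant strain from a panel with lesions in DNA repair or checkpoint genes.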

[6] = NCI Yeast Anticancer Drug Screen. Data for the mlh1 rad18 strain (AID 175); details: S. cerevisiae mlh1 rad18 strain growth inhibition, active compounds read high
Procedure, shortened: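 Read-out is yeast growth inhibition, calculated against vehicle-only controls. The compound was applied to a strain engineered with DNA damage repair alterations.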

[7] = at 5.0 µM (retest, dose inferred, filed as 0.5)
[8] = at 50.0 µM (retest, dose inferred, filed as 5.0)

Structure (SMILES) | growth inhibition [1, 7] | growth inhibition [1, 8] | growth inhibition ([1]; at 50.0 µM) | growth inhibition [2, 7] | growth inhibition [2, 8] | growth inhibition ([2]; at 50.0 µM) | growth inhibition [3, 7] | growth inhibition [3, 8] | growth inhibition ([3]; at 50.0 µM) | growth inhibition [4, 7] | growth inhibition [4, 8] | growth inhibition ([4]; at 50.0 µM) | growth inhibition [5, 7] | growth inhibition [5, 8] | growth inhibition ([5]; at 50.0 µM) | growth inhibition [6, 7] | growth inhibition [6, 8] | growth inhibition ([6]; at 50.0 µM)
Fc1ccc(NC2=NCCN=C(Nc3ccc(F)cc3)SS2)cc1 | 0% | 70% (active) | 85% (active) | 6% | 66% | 86.5% (active) | 4% | 69% | 86% (active) | -9% | 77% (active) | 69.8% | 6% | 76% (active) | 88% (active) | 29% | 85% (active) | 80.8% (active)
Cc1cc(-c2ccc(N=Nc3cc(S(=O)(=O)O)c4ccccc4c3N)c(C)c2)ccc1N=Nc1cc(S(=O)(=O)O)c2ccccc2c1N | 19% | 82% (active) | 64.6% | 16% | 60% | 52.1% | 29% | 69% | 66.8% |  |  |  | 26% | 73% (active) | 73.7% (active) | 32% | 86% (active) | 71% (active)
N=C(N)c1ccc(SCCCCCSc2ccc(C(=N)N)cc2)cc1 | 21% | 56% | 57.2% | 17% | 61% | 74% (active) |  |  |  | 22% | 57% | 44.6% | 23% | 83% (active) | 63.4% | 25% | 87% (active) | 72.3% (active)
CCOC1=Cc2c(oc3c(C(C)(C)C)cc(OCC)cc23)OC(C(C)(C)C)=C1 | 22% | 95% (active) | 71.2% (active) | 22% | 98% (active) | 85.3% (active) |  |  |  | 13% | 96% (active) | 75.7% (active) | 32% | 98% (active) | 78.7% (active) | 44% | 94% (active) | 19.6%
O=c1oc(-c2ccc(Cl)cc2[N+](=O)[O-])nc2ccccc12 | 16% | 10% | 77.2% (active) | 17% | -1% | 63.6% | 5% | 6% | 70.3% (active) | 31% | 5% | 39.2% | -6% | 6% | 66.5% | -23% | -13% | 68.5%
O=C(O)CCC(O)=C1S(=O)(=O)OCCOS1(=O)=O | -21% | 16% | 36% | -8% | 10% | 4.25% |  |  |  | -42% | -30% | 47.7% | -18% | 3% | 15.7% | -17% | -28% | 8.3%
C/C(=N\NC(=S)N1CCN(c2cnccn2)CC1)c1ccccn1 | 24% | 98% (active) | 91.4% (active) | 23% | 99% (active) | 89.9% (active) | 19% | 99% (active) | 86.1% (active) | 10% | 99% (active) | 88.2% (active) | 30% | 99% (active) | 85.3% (active) | 28% | 99% (active) | 91.7% (active)
CC(C)/C(Cl)=N/OC(NC(=O)Nc1ccc(Cl)c(Cl)c1)(C(F)(F)F)C(F)(F)F | 7% | 99% (active) | 99.2% (active) | 9% | 100% (active) | 99.6% (active) | 5% | 100% (active) | 99.5% (active) | 26% | 99% (active) | 99.2% (active) | 40% | 100% (active) | 99.5% (active) | 23% | 99% (active) | 99.5% (active)
CC(C)(C)c1cc(Cl)c(O)c(Cc2cc(C(C)(C)C)cc(Cl)c2O)c1 | 5% | 67% | 67% | 36% | 78% (active) | 72.2% (active) | -4% | 84% (active) | 82.5% (active) |  |  |  | 9% | 76% (active) | 62.5% | 52% | 85% (active) | 70.5% (active)
CCn1c(C)cc(=O)n1-c1ccc([N+](=O)[O-])cc1 | -160% | -148% | 51.1% | -45% | -50% | 17.4% | -60% | -48% | 25.4% | -64% | -69% | 24% | -71% | -78% | 50.1% | -146% | -110% | 68.9%
